Test results from PubChem BioAssay (Tox21).
Several values for one entry are separate records, joined by “and”; a condition that tells them apart may be missing. Equal entries are not always repeated. Where a structure was tested more than once in an assay, its records may differ in their call. Activity calls are given as the source filed them. Where a call stands in place of a potency, no number is given. Calls come from the whole dose curve.

Test system: not listed separately
Assay: qHTS assay to identify small molecule antagonists of the estrogen receptor alpha (ER-alpha) signaling pathway - cell viability counter screen (AID 743074);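 note: HEK293 cells carrying ER-alpha-UAS-bla reporter stimulated with 17beta-estradiol; nearly all actives have a fitted effect of over 45% in size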
Conditions: ERalpha-bla HEK293 viability, CellTiter-Glo luminescence, 18 h; series mostly up to 69.4 µM
Potency is the fitted concentration of half-maximal effect.

Row | SMILES | Potency
1 | CC(C)N1C(=O)N(c2ccccc2)CSC1=NC(C)(C)C | inactive
2 | Clc1ccc(C(c2ccccc2Cl)C(Cl)(Cl)Cl)cc1 (stereo not given) | inactive
3 | OC(c1ccc(Cl)cc1)(c1ccc(Cl)cc1)C(Cl)(Cl)Cl | inactive
4 | CC(=O)/C=C/c1ccc2c(c1)OCO2 | inactive
5 | Oc1ccc2ccc3cccc4ccc1c2c34 | inactive
6 | C[C@]12CC[C@H]3[C@@H](CCC4=CC(=O)CC[C@@]43C)[C@@H]1CC[C@@H]2O | inactive
7 | CC[C@H](C)[C@H]1O[C@]2(C=C[C@@H]1C)C[C@@H]1C[C@@H](C/C=C(\C)[C@@H](O[C@H]3C[C@H](OC)[C@@H](O[C@H]4C[C@H](OC)[C@@H](O)[C@H](C)O4)[C@H](C)O3)[C@@H](C)/C=C/C=C3\CO[C@@H]4[C@H](O)C(C)=C[C@@H](C(=O)O1)[C@]34O)O2 | inactive and 25.8 µM (active)
8 | CCN(CC)C(=S)[S-].CCN(CC)C(=S)[S-].[Zn+2] | 4.86 µM (active)
9 | O=C(Nc1ccc2[nH]ccc2c1)c1cc2cc(F)ccc2n1Cc1cccc(F)c1 | inactive
10 | O=C(CCl)C(Cl)Cl | 39.3 µM (active)
11 | CCCCCCCCCCCCCCC(Br)C(=O)O (stereo not given) | inactive
12 | O=c1ssc(Cl)c1Cl | inactive
13 | CC(=O)[O-].CC(=O)[O-].O.O.[Cd+2] | 43 µM (active)
14 | CC(C)(C)C(O)/C(=C\c1ccc(Cl)cc1Cl)n1cncn1 (stereo not given) | inactive
15 | C=CC(=O)OCCCCOC(=O)C=C | inactive
16 | C1CCC2CCCCC2C1 (stereo not given) | inactive
17 | Clc1ccc(COC(Cn2ccnc2)c2ccc(Cl)cc2Cl)cc1 (stereo not given) | 45.7 µM (active) and 34.5 µM (active)
18 | N#CCCC(Br)(C#N)CBr (stereo not given) | inactive
19 | CCOc1cc(C(C)(C)C)ccc1C1COC(c2c(F)cccc2F)=N1 (stereo not given) | inactive

Biological target: Estrogen receptor (Homo sapiens) (UniProt P03372)
Sequence (P03372 whole entry, looked up): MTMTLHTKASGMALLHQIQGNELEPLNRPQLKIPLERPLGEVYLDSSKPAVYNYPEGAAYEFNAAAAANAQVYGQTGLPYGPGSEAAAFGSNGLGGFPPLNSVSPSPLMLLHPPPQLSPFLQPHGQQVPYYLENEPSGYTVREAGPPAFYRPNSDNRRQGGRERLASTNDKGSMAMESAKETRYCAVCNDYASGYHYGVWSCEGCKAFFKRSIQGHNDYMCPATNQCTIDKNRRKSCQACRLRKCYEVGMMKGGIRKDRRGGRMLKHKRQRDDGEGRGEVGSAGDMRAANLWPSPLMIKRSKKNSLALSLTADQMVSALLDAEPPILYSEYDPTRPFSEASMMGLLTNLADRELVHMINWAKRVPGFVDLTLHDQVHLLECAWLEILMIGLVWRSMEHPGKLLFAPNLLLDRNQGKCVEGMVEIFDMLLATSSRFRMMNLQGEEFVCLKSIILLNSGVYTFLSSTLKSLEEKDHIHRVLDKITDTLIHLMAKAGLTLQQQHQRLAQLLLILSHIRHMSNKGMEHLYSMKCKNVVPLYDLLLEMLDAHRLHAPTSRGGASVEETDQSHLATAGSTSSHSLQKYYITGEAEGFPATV
Assay: qHTS assay to identify small molecule agonists of the estrogen receptor alpha (ER-alpha) signaling pathway (AID 743075);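 note: HEK293 GripTite cells with ER-alpha and UAS-driven beta-lactamase reporter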
Conditions: HEK293 ER-alpha-UAS-bla, beta-lactamase FRET ratio, 18 h; series mostly up to 70.1 µM

Row | SMILES | Potency
20 | CC(C)N1C(=O)N(c2ccccc2)CSC1=NC(C)(C)C | inactive
21 | CC(=O)/C=C/c1ccc2c(c1)OCO2 | inactive
22 | CC[C@H](C)[C@H]1O[C@]2(C=C[C@@H]1C)C[C@@H]1C[C@@H](C/C=C(\C)[C@@H](O[C@H]3C[C@H](OC)[C@@H](O[C@H]4C[C@H](OC)[C@@H](O)[C@H](C)O4)[C@H](C)O3)[C@@H](C)/C=C/C=C3\CO[C@@H]4[C@H](O)C(C)=C[C@@H](C(=O)O1)[C@]34O)O2 | inactive
23 | CCN(CC)C(=S)[S-].CCN(CC)C(=S)[S-].[Zn+2] | 54.5 µM [inconclusive] (active)
24 | Cc1cc(SCc2sc(-c3ccc(C(F)(F)F)c(F)c3)nc2C)ccc1OCC(=O)O | inactive
25 | O=C(CCl)Nc1ccccc1 | inactive
26 | O=C(CCl)C(Cl)Cl | 13.9 µM [inconclusive] (active)
27 | O=S(=O)(c1ccc(Cl)cc1)c1ccc(Cl)cc1 | inactive
28 | Oc1ccc(C2(c3ccc(O)cc3)CCCCC2)cc1 | 52.1 µM [inconclusive] (active)
29 | Oc1cc(Cl)c(Cl)c(Cl)c1 | 41.4 µM [activator] (active)
30 | COC12CC[C@@]3(C[C@@H]1C(C)(O)C(C)(C)C)[C@H]1Cc4ccc(O)c5c4[C@@]3(CCN1CC1CC1)[C@H]2O5 (stereo not given in full) | inactive
31 | CS(=O)(=O)c1ccc(C(=O)C2C(=O)CCCC2=O)c([N+](=O)[O-])c1 | inactive
32 | CC(C)(C)C(O)/C(=C\c1ccc(Cl)cc1Cl)n1cncn1 (stereo not given) | inactive
33 | C=CC(=O)OCCCCOC(=O)C=C | inactive
34 | CCCCCCCCCCCCBr | inactive
35 | C1CCC2CCCCC2C1 (stereo not given) | inactive
36 | CC(C)C1CCC(Cc2ccc(Cl)cc2)C1(O)Cn1cncn1 (stereo not given) | inactive
37 | N#CCCC(Br)(C#N)CBr (stereo not given) | inactive
38 | CCOCCOC(C)=O | inactive
39 | O=CC(Br)(Br)Br | 21.8 µM [inconclusive] (active)
40 | CCOc1cc(C(C)(C)C)ccc1C1COC(c2c(F)cccc2F)=N1 (stereo not given) | inactive
